Screens deposited in PubChem BioAssay by several laboratories.
SKKanGAS inh – S. pyogenes SKKanGAS growth inhibitors in kanamycin, primary screen, streptokinase expression inhibitor project, SKKanGAS strain, BacTiter-Glo luminescence; 6 h; inhibition, % at 7.5 µM; 300,000 tested, 1.3% active;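 active = mean replicate score, as percent of positive control median, at least 50; inconclusive = mean below 50 but one replicate at or above 50; inactive = mean and every replicate below 50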;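 also: strain carries kanamycin resistance gene driven by streptokinase promoter and grows in 40 µg/ml kanamycin; loss of luminescence reflects streptokinase promoter inhibition or plain growth inhibition; 0% = median of DMSO wells and 100% = positive control at its reference dose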
MPTP block – mitochondrial permeability transition pore inhibitors, primary screen, biochemical, isolated mouse mitochondria, absorbance | inhibition, % at 10 µM | Ca2+ swelling absorbance, 30 min | 360,000 tested, 1.4% active | AID 602449, 2012;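 active = inhibition of 50% or more, scaled per plate between neutral and stimulator controls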;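 also: 0% = DMSO wells given calcium and 100% = 1 mM EGTA wells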
Calb FLC – C. albicans growth inhibition with fluconazole, primary screen, CaCi-2 strain, Alamar Blue fluorescence | AID 1979, 2009 | C. albicans CaCi-2 (fluconazole-resistant clinical isolate) + fluconazole, 48 h | 300,000 tested, 0.57% active | growth inhibition, % (concentration not given with the values);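 active = growth inhibition above about 58% in most replicates, limit read from the data, passing the limit was not always enough; inconclusive = exactly half the replicates above a set limit; inactive = most replicates below a set limit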;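 also: all wells also contain fluconazole at 8 µg/ml as a sub-toxic cotreatment; 0% = median of DMSO wells and 100% = median of geldanamycin control wells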
Beta cell apopt – inhibitors of cytokine-induced beta cell apoptosis, primary screen, luminescence | AID 435005, 2010 | 300,000 tested, 0.8% active | INS-1E cytokine-induced death, ATP luminescence, 48 h; percent of positive-control rescue, neutral wells zero | protection from apoptosis, % (test concentration not listed);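 active = Every replicate reaches about 75%, or at least half do and their mean reaches it too, limit read from the data; inconclusive = At least half of replicates reach the limit but their mean does not; inactive = Under half of replicates reach the limit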;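 also: 0% = cytokine-treated negative control wells and 100% = positive control rescue; higher means more ATP so stronger rescue from cytokine killing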
Mdm2-MdmX inh – inhibitors of human Mdm2-MdmX association, primary screen, cell-based, luminescence, split luciferase, SaOS-2, uHTS; Protein Mdm4 (Homo sapiens) + E3 ubiquitin-protein ligase Mdm2 (Homo sapiens), …; SaOS-2 split-luciferase Mdm2/MdmX complementation; inhibition, % at 8 µM; 330,000 tested, 3% active; AID 485346, 2010;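 active = inhibition of at least 50% at 8 µM in the primary screen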
Target sequence (O15151 whole entry, looked up): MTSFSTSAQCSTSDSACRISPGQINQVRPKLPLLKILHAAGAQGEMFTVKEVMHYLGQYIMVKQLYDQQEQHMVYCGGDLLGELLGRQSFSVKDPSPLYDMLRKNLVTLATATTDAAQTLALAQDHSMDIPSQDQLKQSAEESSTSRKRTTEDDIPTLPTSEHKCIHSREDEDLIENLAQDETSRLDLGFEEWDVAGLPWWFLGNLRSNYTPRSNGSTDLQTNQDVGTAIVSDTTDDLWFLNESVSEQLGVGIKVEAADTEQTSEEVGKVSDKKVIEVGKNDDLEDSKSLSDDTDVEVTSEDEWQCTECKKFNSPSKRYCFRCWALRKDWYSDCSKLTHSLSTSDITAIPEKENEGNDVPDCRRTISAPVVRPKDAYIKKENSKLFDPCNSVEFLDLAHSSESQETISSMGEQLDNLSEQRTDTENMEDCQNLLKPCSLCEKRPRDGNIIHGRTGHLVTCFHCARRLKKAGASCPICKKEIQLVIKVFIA
Target sequence (Q00987 whole entry, looked up): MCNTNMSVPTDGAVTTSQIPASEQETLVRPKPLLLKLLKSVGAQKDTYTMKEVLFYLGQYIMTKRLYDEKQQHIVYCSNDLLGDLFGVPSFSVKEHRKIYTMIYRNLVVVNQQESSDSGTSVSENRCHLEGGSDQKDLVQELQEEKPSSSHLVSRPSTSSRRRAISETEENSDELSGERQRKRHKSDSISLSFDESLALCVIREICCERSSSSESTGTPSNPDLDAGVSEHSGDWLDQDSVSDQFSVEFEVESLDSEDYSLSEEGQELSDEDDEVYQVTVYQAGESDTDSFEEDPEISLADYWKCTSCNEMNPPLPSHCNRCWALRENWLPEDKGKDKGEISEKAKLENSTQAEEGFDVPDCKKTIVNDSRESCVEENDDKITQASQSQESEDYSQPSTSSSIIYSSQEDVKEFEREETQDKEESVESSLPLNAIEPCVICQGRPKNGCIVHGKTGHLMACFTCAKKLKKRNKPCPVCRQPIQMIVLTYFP
CSC inhib – cancer stem cell viability inhibitors, primary screen, luminescence; cancer stem cell-like cells viability; 300,000 tested, 1.1% active; inhibition, % at 7.5 µM; AID 2717, 2010; in the data active = inhibition above about 75%; inconclusive = no clear call, values can overlap the other calls; tested in HMLE shEcad cells
Mdm2 MdmX conf – Mdm2-MdmX complex disruptors, retested hits, confirmation, luminescence, single concentration | shares compounds with Mdm2-MdmX inh | Mdm2-MdmX binding, luminescent assay | inhibition, % at 8 µM | 10,000 tested, 55% active | AID 489028, 2010; in the data active = inhibition above about 40%
Full FLuc ctr – full-length luciferase signal inhibition, confirmation, counter-screen for Mdm2/MdmX interaction inhibitor project, cell-based, single concentration, SaOS-2 | shares compounds with Mdm2-MdmX inh | SaOS-2 full-length luciferase counterscreen, luminescence | inhibition, % at 8 µM | 6,200 tested, 77% active | AID 504607, 2011;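 active = mean inhibition at 8 µM reaching about 37%, which flags the compound as non-specific, limit read from the data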;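 also: p53-null SaOS-2 cells with luciferase driven by a doxycycline-inducible promoter; compound on cells about two nights before reading with doxycycline added after day one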
* hit, by the source's call; ? = inconclusive; . = not tested or not shown. Only some compounds are listed: those with a hit (about 5.4% of all), similar ones and a draw of the others.

SMILES	SKKanGAS inh	MPTP block	Calb FLC	Beta cell apopt	Mdm2-MdmX inh	CSC inhib	Mdm2 MdmX conf	Full FLuc ctr
Cc1cc(C(=O)COC(=O)c2ccc[nH]c2=O)c(C)n1-c1ccccc1F	4	1	1	3	-17	3	.	.
COCCNC(=O)C1(C)CCCN(C(=O)c2ccccc2OC(F)(F)F)C1 (stereo unspecified)	.	0	.	.	.	.	.	.
COc1cc(C2C(C#N)=C(N)Oc3cc(O)ccc32)cc2c1OCO2 (stereo unspecified)	-3	2	1	-2	57*	-2	56*	59*
O=C(O)COc1c(-c2ccco2)oc2ccccc2c1=O	-2	-1	-4	0	-14	-4	.	.
CN1C(=O)c2ccc(NC(=O)C3CC3)cc2C1=O	-2	0	1	.	4	0	.	.
Cc1cc(Oc2nc3c(C)cccn3c(=O)c2/C=C(\C#N)S(=O)(=O)c2ccc(Cl)cc2)ccc1Cl	44	-1	-5	44	57*	47	-1	.
O=C(O)C1C2C=CC(C2)C1C(=O)NCCCN1CCCC1=O (stereo unspecified)	-2	0	-7	-1	18	-4	.	.
CC(=O)Nc1cccc(C(=O)/C=C/c2ccc[nH]2)c1	6	3	-5	2	-5	2	.	.
COc1ccc(N=C2S/C(=C\c3ccc(N4CCOCC4)o3)C(=O)N2CCc2c[nH]c3ccccc23)cc1	59*	-2	-6	105*	95*	-2	99*	2
O=C(Cc1c(F)cccc1Cl)OCC(=O)N1CCc2ccccc21	.	-2	.	-7	21	-10	.	.
CC(C)C[C@@]12C(=O)N(c3ccc(Br)cc3)C(=O)N1[C@H](c1ccc(Br)cc1)[C@@H]1C(=O)N(C(C)(C)C)C(=O)[C@@H]12	5	0	8	11	60*	9	70*	52*
CCCCCCCCOC(=O)C[N+](C)(C)C/C=C(/C)Cl	3	2	-18	7	-6	31	.	.
Cc1sc2nc(SCc3ccccc3)n(Cc3ccco3)c(=O)c2c1C	21	1	1	-2	-3	6	.	.
O=C(/C=C/c1ccco1)NC(=S)Nc1nc(-c2ccc(Cl)cc2)cs1	2	3	-3	-2	61*	.	54*	67*
O=C(O)c1ccc(NC(=O)c2ccccc2NC(=O)c2ccccc2Br)cc1	0	2	17	.	5	-7	.	.
COc1ccc(-c2cc(=O)oc3c(C)c(OC(=O)c4cccs4)ccc23)cc1	.	18	.	9	85*	13	47*	33
Cc1ccc(/C=C/C(=O)Nc2ccc(S(=O)(=O)Nc3cc(C)nc(C)n3)cc2)cc1	-3	-2	-4	5	-39	.	.	.
COc1ccc(-c2cc(C(F)(F)F)c(C#N)c(SCC(=O)Nc3ccccc3C#N)n2)cc1	2	.	0	14	53*	-1	13	.
CCCc1cnc(NCCNCC(O)COc2ccc(Cl)c(Cl)c2)nc1 (stereo unspecified)	7	-1	3	22	56*	10	24	.
FC(F)(F)c1cc(Cl)c2nc(-c3ccc(Cl)cc3)c(Cc3ccsc3)n2c1	.	9	.	.	.	.	.	.
COC(=O)C1=C(C(=O)OC)[C@@H]2N(C)c3ccccc3[C@@]23C[C@@H](C(=O)OC)N(C(=O)c2ccc(Br)cc2)C3=N1	2	1	15	-17	68*	13	17	.
O=C1NC(=Nc2cccnc2)S/C1=C/c1ccc(F)cc1	4	5	5	-1	51*	55	20	.
COc1ccc(-c2oc3ccccc3c(=O)c2OC(C)=O)cc1	16	3	45	3	73*	27	83*	51*
CSc1nc2c(cnn2-c2ccc(C)c(C)c2)c(=O)[nH]1	5	0	-9	.	53*	-2	5	.
Cc1ccccc1C(=O)Nc1ccc(-c2nc3ccc(C(=O)c4ccccc4)cc3[nH]2)cc1	31	0	1	14	67*	84*	33	46*
SMILES	SKKanGAS inh	MPTP block	Calb FLC	Beta cell apopt	Mdm2-MdmX inh	CSC inhib	Mdm2 MdmX conf	Full FLuc ctr
O=C(Nc1cccc(-c2ccc(N3CCOCC3)nn2)c1)c1ccc(Cl)cc1	36	-1	6	14	-37	.	.	.
COc1cc(C(=O)Nc2ccc(Oc3ncnc4sc(-c5ccccc5)cc34)cc2)cc(OC)c1OC	33	1	11	4	53*	.	28	.
Cc1ccc2nc(-c3ccc(NC(=S)NCCC(C)C)cc3)sc2c1	-3	4	0	0	-144	2	.	.
CCc1ccc(N2C(=O)C(Cl)=C(Nc3ccc(C(=O)N4CCCC4)cc3)C2=O)cc1	.	0	.	-14	95*	.	95*	39*
O=c1c2c3c(sc2nc(N2CCNCC2)n1-c1cccc(Cl)c1)CCCCC3	2	.	2	5	67*	17	27	.
CCCCNC(=S)N/N=C/c1cccc(OCC)c1O	-11	2	-3	30	1	-6	.	.
Cn1c(NCc2ccccc2)nc2cc(-c3cccc(C(F)(F)F)c3)sc2c1=O	.	2	.	.	.	.	.	.
O=C(N/N=C/c1ccc(Br)s1)c1ccncc1	-16	-2	27	-2	4	.	.	.
O=C1C=C(Nc2ccc(Cl)cc2Cl)CC(c2ccco2)C1 (stereo unspecified)	6	-1	12	-1	51*	49	53*	62*
CCOc1cc(OCC)cc(C(=O)NC(=S)Nc2cccc(C(F)(F)F)c2)c1	30	4	-2	-2	30	2	.	.
N/C(Cc1ccc([N+](=O)[O-])cc1)=N\OC(=O)c1cccc(Br)c1	-6	1	?	-6	61*	-5	7	.
CN1CCN(CCC=C2c3ccccc3Sc3ccc(S(=O)(=O)N(C)C)cc32)CC1	.	0	.	-7	50*	-3	31	.
Cc1cccc(CCNc2nc3ccccc3n3nnnc23)c1	10	0	1	5	0	4	.	.
